Giardia FBPA inh – blocks Giardia fructose-bisphosphate aldolase activity. purified Giardia FBPA. Potency, µM (series often up to 59.6 µM), for the others: at the highest dose activity, negative = inhibition, actives largely listed as inhibitors. 290,000 compounds, 0.71% hits; also: potency is read from the fitted curve at half-maximal effect; % is scaled to controls: 0 for no effect and ±100 for the full control effect; nearly all actives have a fitted effect of over 55% in size
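40 nM FBPA preincubated 10 min at RT with compound (up to 57.5 uM final), then substrate plus GAPDH/TPI/NAD/arsenate coupling and diaphorase/resazurin added. Fluorescence read after 20 min at RT, 525/598 nm.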
RE007 growth inh – less growth of the S. pombe RE007 Vpr strain; S. pombe RE007 Vpr strain, BacTiter-Glo ATP luminescence, 24 h; Potency, µM (top dose mostly 92.2 µM), for inactives: at the top dose activity change, negative = less growth, usual class: inhibitors; 360,000 compounds, 0.21% hits; AID 651644; active = well fitted falling curve with a large enough effect; inconclusive = small, poorly fitted or top-dose-only effect; inactive = no such curve, though single readings can be large or run the other way; also: potency is read from the fitted curve at half-maximal effect; % is scaled to controls: 0 for no effect and ±100 for the full control effect; nearly all actives have a fitted effect of over 50% in size
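Fission yeast strain RE007, carrying one chromosomally integrated HIV-1 vpr copy, was seeded at OD 0.01 in PMG+AL medium with 23 nL pinned compound. After 24 h at 30 °C and 99% humidity, viability was read by BacTiter-Glo luminescence.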
Cycloheximide cs – affects cycloheximide protein synthesis inhibition readout, counter-screen; cell reporter, cycloheximide protein synthesis inhibition counterscreen; max response, %; 300,000 compounds, 12% hits; AID 2314; in the data active = max response mostly above about 13%, no sharp cut-off; inactive = mostly below about 14%; also: read at 38.3 µM for the half of the compounds with a filed dose; 0% is about no effect
Shiga inhibitor – blocks Shiga toxin action in Vero cells; inhibition, % at 38.7 µM; 290,000 compounds, 9.2% hits; AID 2315; Vero cells, Shiga toxin protein synthesis inhibition reporter; in the data active = inhibition mostly above about 28%, no sharp cut-off; inactive = mostly below about 43%; also: 0% is about no effect
LmPK inhibitor – blocks Leishmania mexicana pyruvate kinase activity. Q27686. purified LmPK, Kinase-Glo ATP luminescence, 1 h. Potency, µM (titrated, usually from 57.5 µM), inactives show at the top dose activity change, negative = inhibition, most hits filed as inhibitors. 290,000 compounds, 0.37% hits; also: potency is read from the fitted curve at half-maximal effect; % is scaled to controls: 0 for no effect and ±100 for the full control effect
Target sequence (Q27686 whole entry, looked up): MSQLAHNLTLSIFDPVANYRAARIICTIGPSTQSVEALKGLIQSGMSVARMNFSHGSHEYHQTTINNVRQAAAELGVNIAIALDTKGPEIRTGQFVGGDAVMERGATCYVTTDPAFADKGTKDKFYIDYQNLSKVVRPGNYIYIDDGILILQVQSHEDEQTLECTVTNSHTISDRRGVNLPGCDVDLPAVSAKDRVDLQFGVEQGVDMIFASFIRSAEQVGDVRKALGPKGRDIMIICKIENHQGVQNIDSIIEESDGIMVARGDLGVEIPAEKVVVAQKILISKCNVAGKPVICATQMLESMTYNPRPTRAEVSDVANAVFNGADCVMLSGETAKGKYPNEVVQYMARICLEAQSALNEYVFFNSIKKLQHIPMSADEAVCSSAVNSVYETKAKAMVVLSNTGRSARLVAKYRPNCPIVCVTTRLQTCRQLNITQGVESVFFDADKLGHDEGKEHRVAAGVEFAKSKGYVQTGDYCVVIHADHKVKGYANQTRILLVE
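Pyruvate kinase activity monitored as ATP production (luciferase luminescence). Conditions: 0.1 nM enzyme, 0.5 mM PEP, 0.1 mM ADP, 1 h, RT; normalized against uninhibited and no-enzyme wells.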
Tb PYK inh – T. brucei pyruvate kinase inhibition. TbPYK enzyme, Kinase-Glo Plus ATP luminescence, 45 min. Potency, µM (doses to about 76.8 µM), inactives show top-dose activity, negative = inhibition, actives largely listed as inhibitors. 410,000 compounds, 0.12% hits. AID 624173; also: potency is read from the fitted curve at half-maximal effect; % is scaled to controls: 0 for no effect and ±100 for the full control effect; nearly all actives have a fitted effect of over 50% in size
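Enzyme and substrate buffer are dispensed first and compound is pin-transferred. ADP at 130 uM final then starts the reaction, which runs 45 min at room temperature. Detection reagent is added for 10 min before luminescence is imaged.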
Starred values were filed as active, the others as inactive; ? = inconclusive; . = no result shown; + = active, no number. Many of the other results were omitted from the sample, so hits are more common in it than they were. Unless noted, calls follow the shape of the dose curve; as a rule, active = well fitted curve in the direction sought with a large enough effect; inconclusive = small, poorly fitted or top-dose-only effect, or another doubt; inactive = no such curve, though single readings can be large; an effect the other way counts as inactive or inconclusive.

SMILES	Giardia FBPA inh	RE007 growth inh	Cycloheximide cs	Shiga inhibitor	LmPK inhibitor	Tb PYK inh
O=C(Nc1ncccc1O)c1ccc(S(=O)(=O)Nc2ccccc2)cc1	.	1%	.	.	.	1%
CN(C)S(=O)(=O)c1ccc2c(c1)N(CC(=O)NCc1ccccc1)C(=O)C1CCCCN21 (centres undefined)	.	.	.	.	.	-3%
Nc1ccc(NC(=O)NC2CCCCC2)cc1	0%	-3%	38*	61*	-1%	-7%
C=C(C)Cc1c(C)c(C#N)c2[nH]c3ccccc3n2c1=O	?	-2%	-1	19	1%	-9%
Cc1cc(C)cc(NS(=O)(=O)c2ccc(NC(=S)Nc3ccccc3)cc2)c1	-7%	-1%	14*	-2	0%	-3%
O=CN(c1ccccc1)c1ccc2ccccc2c1	-3%	5%	19	39	0%	-6%
N#Cc1c(/N=C/c2cc3ccccc3s2)sc2c1CCC2	-10%	7%	20*	33*	1%	-13%
O=C1C=CC(=O)C(Cl)=C1	?	.	16	53	.	.
CCCc1nc2ccccc2c(=O)n1-c1ccc(O)cc1	6%	-12%	-5	21	-3%	0%
COc1ccc(CCNC(=O)CCCn2c(=O)c3ccccc3n(Cc3cccc(Cl)c3)c2=O)cc1OC	.	.	.	.	.	-5%
Cn1cc(Cl)c(C(=O)N/N=C/c2ccc3c4c(cccc24)CC3)n1	1%	-21%	29*	61*	-10%	2%
O=C(COc1ccc(Cl)cc1[N+](=O)[O-])NC1CCCCC1	1%	6%	24*	71*	-2%	-2%
COc1ccc(NC(=O)Nc2nc3c(s2)CCCC3)cc1	-3%	-17%	19*	16	-4%	-10%
Cc1cc(C)cc(C(=O)N2CC(=O)Nc3ccc(C)cc3C2c2ccccc2)c1 (centres undefined)	.	.	.	.	.	-5%
COc1cccc(-n2nnnc2SCC(=O)Nc2nc3c(s2)CCCC3)c1	2%	6%	25*	87*	7%	-15%
CCc1nnc(NC(=O)CN2CCN(S(C)(=O)=O)CC2)s1	?	5%	-5	-18	7%	0%
Cc1cc(C)c(CN2CCN(C(=O)CC[C@H]3O[C@@H](n4ccc(=O)[nH]c4=O)[C@H](O)[C@@H]3O)CC2)c(C)c1	.	57%	.	.	.	3%
COc1ccccc1CN=C1Nc2ccccc2CS1	-1%	-4%	30*	82*	-4%	-4%
CN(c1ccccc1)S(=O)(=O)c1ccc(Cl)c(C(=O)OCC(=O)c2c(N)n(C)c(=O)n(C)c2=O)c1	.	-1%	.	.	.	1%
O=C(NC1CCCCC1)c1ccc(N2CCCC2=O)cc1	-6%	4%	16	43	-10%	-8%
Cc1cc(C)n(-c2nc3ccccc3c(=O)n2OCC#N)n1	8%	?	38*	115*	-5%	-6%
CCn1nc(C)c(CNC(=O)Nc2ccccc2C(=O)OC)c1C	6%	15%	1	5	3%	-4%
Cn1c(O)c(N=NC(=O)c2ccco2)c2ccccc21	1%	-24%	44*	145*	-22%	2%
O=c1c2ccccc2nc(/C=C/c2ccccc2)n1CCCO	-4%	3%	11	6	0%	2%
COc1ccc(NC(=O)Nc2cc3oc4ccccc4c3cc2OC)cc1	0%	0%	10	-18	0%	3%
SMILES	Giardia FBPA inh	RE007 growth inh	Cycloheximide cs	Shiga inhibitor	LmPK inhibitor	Tb PYK inh
O=C(NCCOc1ccccc1)c1cncc(Br)c1	4%	0%	45*	78*	9%	7%
CCOC(=O)C(=O)c1c(C)cc2ccccn12	-12%	-9%	23*	47*	-1%	-5%
Cc1[nH]n(C(N)=S)c(=O)c1N=Nc1cc(C(F)(F)F)ccc1Cl	18%	0%	-5	1	0%	3%
Nc1nnc(-c2ccncc2)s1	-2%	0%	1	-3	-8%	-8%
COc1ccc(NC(=O)Nc2c(C)n(C)n(-c3ccccc3)c2=O)c(OC)c1	.	4%	2	-6	-7%	-6%
CN(C)C(CNC(=O)c1ccc(Br)cc1)c1ccco1 (centres undefined)	2%	1%	-1	-3	4%	10%
COc1ccc(/C(N)=N/OC(=O)c2cccc([N+](=O)[O-])c2)cc1OC	4%	-17%	1	-19	4%	-8%
Cc1ccc(CSCC(=O)Nc2ccc(N3CCOCC3)cc2N2CCOCC2)cc1	.	-5%	.	.	.	-6%
O=C(Nc1ccccc1Cl)C(Cl)C(=O)c1ccccc1 (centres undefined)	-9%	2%	48*	102*	-6%	-18%
Nc1c(-c2ccccn2)cnn1-c1nc(-c2ccc(F)cc2)cs1	0%	-8%	44*	54	6%	5%
CC(OC(=O)C1CC(=O)N(Cc2ccco2)C1)C(=O)Nc1cccc(C#N)c1 (centres undefined)	.	28%	.	.	.	-3%
Cc1ccccc1OCC(=O)N1CCCc2ccccc21	-6%	6%	33*	+	-5%	-8%
Cc1ccn2cc(CCNC(=O)CC(C)(C)C)nc2c1	-6%	-9%	12	9	-4%	-2%
CC(C)c1ccc(NC(=O)CN2CCN(c3ccccn3)CC2)cc1	4%	13%	-5	6	-8%	-6%
COc1ccccc1CNc1ccc(-c2nc(C)no2)cc1[N+](=O)[O-]	.	.	.	.	.	-6%
COCc1c(C(=O)N/N=C(/C)c2ccc(OCc3ccccc3)cc2)nnn1-c1nonc1N	1%	13%	23*	97*	4%	2%
COc1ccc(-c2nc(CN(CC3CCC(=O)N3)C(C)C)c(C)o2)c(C)c1C (centres undefined)	0%	-24%	25*	87*	0%	1%
CCOC(=O)c1ccc(OC(=O)c2cn(-c3ccc(C)cc3)c(=O)c3ccccc23)cc1	.	.	.	.	.	-9%
O=C1NCCN/C1=C\C(=O)c1ccccc1	3%	-8%	33*	26	-4%	-5%
COc1ccccc1/C=C/C(=O)/C=C/c1ccccc1O	-20%	-13%	99*	139*	-1%	-5%
CC(=O)c1ccc(NC(=O)C2CCN(S(=O)(=O)c3cccs3)CC2)cc1	1%	12%	44*	44*	7%	-1%
COc1cc2c(cc1NC(=O)C(C)Sc1ccc(NC(C)=O)cc1)oc1ccccc12 (centres undefined)	4%	-1%	21*	12	2%	0%
Cc1cccc(-n2nc([N+](=O)[O-])c(=NC3CCN(Cc4ccccc4)CC3)n2O)c1	-8%	-21%	-1	-9	1%	6%
COc1cc(CNn2c(C)n[nH]c2=S)cc(Cl)c1OCC(=O)NC(C)(C)C	9%	1%	11*	21	-3%	?

Screening results from PubChem.
